Results on 14 compounds are retold here after PubChem BioAssay (EPA / NIEHS).

SMILES strings stand for the structures. “And” between values parts separate entries of the source, which are not always exact repeats. Equal values may be shown once. Where a structure was tested more than once in an assay, its records may differ in their call. The source made the active and inactive calls. How the source made its calls: active means hit-call score of the fitted dose curve at least 0.9, where 1 is the maximum; inactive means score below 0.9.

Read-out in this test: Monocyte Chemoattractant Protein-1 (MCP1), CCL2 (gene 6347)
The test can be described thus: BSK_BF4T_MCP1: BioMAP Diversity Plus: BF4T Assay for Monocyte Chemoattractant Protein-1 (MCP1) Biomarker Activity (AID 2284259). As to conditions: primary human bronchial epithelial cells with fibroblasts. On the procedure: BSK_BF4T is a cell-based, multiplexed-readout assay that uses bronchial epithelial cells and dermal fibroblasts, a human vascular primary cell, with measurements taken at 24 hours after chemical dosing in a microplate: 96-well plate.BSK_BF4T_MCP1 is an assay component measured in the BSK_BF4T assay. It measures MCP-1 antibody related to regulation of gene expression using ELISA technology.Data from the assay component BSK_BF4T_MCP1 was analyzed at the endpoint, BSK_BF4T_MCP1, in the positive analysis fitting direction relative to DMSO as the negative control and baseline of activity. Using a type of binding reporter, gain or loss-of-signal activity can be used to understand protein changes. To generalize the intended target to other relatable targets, this assay endpoint is annotated to the 'cytokine' intended target family, where the subfamily is 'chemotactic factor'.
The levels of cell surface (or secreted, indicated by the prefix "s") biomarker endpoints were measured by ELISA. Overt cytotoxicity to cells in confluent adherent cultures (all systems other than the BT system) was assessed by measuring total protein levels using sulforhodamine B (SRB) staining in parallel cultures at the time of biomarker measurements, indicated as SRB endpoints. For proliferation assays for adherent cell types, individual cell types are cultured at sub-confluence and relative cell numbers quantified by SRB staining at time points optimized for each system (48 h: 3C and CASM3C systems; 72 h: BT and HDF3CGF systems; 96 h: SAg system). SRB was performed by staining cells with 0.1% SRB after fixation with 10% TCA and reading wells at 560 nm.Viability and proliferation of PBMC (T cells) was quantified by Alamar Blue reduction for the SAg and BT systems. For PBMC viability (referred to as PBMC Cytotoxicity within the assay endpoint names), cells were plated (75,000/well in a 96-well plate) and then chemical samples added for 1 h before addition of activators, SEB and TSST-1 (20 ng/mL final concentration each). Cells were incubated for 90 h. Then, Alamar Blue (20 uL/well) (Invitrogen, Cat DAL1100) was added for 6 h, and the plates were read with a fluorescence microplate reader at 546/580 nm (excitation/emission). For PBMC proliferation, cells were plated and activated as above but incubated for only 16 h prior to addition of Alamar Blue. Plates were read after 6 h.
Consider `FC(F)(F)C(F)(C(F)(F)F)C(F)(F)C(F)(F)CC1CO1` (stereo not given), for which the result was inactive.
Turning to `OCC(F)(F)OC(F)(F)C(F)(F)OC(F)(F)CO`, the outcome was inactive.
With `OCC(F)(F)OC(F)(F)C(F)(F)OC(F)(F)C(F)(F)OC(F)(F)F`, the AC50 – broadly, the midpoint of the concentration-response curve, whichever way the signal moves – is 44.8 µM (active) and 22.6 µM (active).
Consider `CC(O)C(F)(F)C(F)(F)F` (stereo not given), for which the result was inactive.
As for `O=C(O)C(F)(F)OC(F)(F)C(F)(F)OC(F)(F)F`, the outcome was inactive.
Same read-out and setting: as for `O=C(O)C(F)(OC(F)(F)C(F)(F)C(F)(F)F)C(F)(F)F` (stereo not given), the entry is “inactive”.
Turning to `COC(=O)C(F)(F)C(F)(F)OC(F)(C(F)(F)F)C(F)(F)OC(F)=C(F)F` (stereo not given), the AC50 is 5.24 µM (active) and the result was inactive.
In the case of `NC(=O)C(F)(F)C(F)(F)F`, the result was inactive.
On the same count and under the same terms, with `O=C(O)C(F)(F)C(F)(F)C(=O)O` the entry was “inactive”; with `O=S(=O)(F)C(F)(F)C(F)(F)C(F)(F)C(F)(F)C(F)(F)C(F)(F)C(F)(F)C(F)(F)F`, “inactive”; with `O=C(O)C=CC(F)(C(F)(F)F)C(F)(F)F`, “inactive”.
In the case of `OCC(F)(F)OC(F)(F)C(F)(F)OC(F)(F)C(F)(F)OC(F)(F)CO`, the AC50 is 17.9 µM (active) and 22.2 µM (active).
Consider `C=CC(=O)OCC(F)(F)C(F)F`, for which the outcome was inactive.
As to `O=C(O)C(F)(F)OC(F)(F)C(F)(F)OC(F)(F)C(=O)O`, the result was inactive.
